Assay results taken from PubChem BioAssay AID1159580 (chemical genetic matrix, 2015).
About 2,000 (36%) of roughly 5,500 compounds were called active. Inconclusive results (about 18%) are left out. Cut-off read from the data, not from the text of the source: active = normalized growth mostly below about 0.91 (no sharp cut-off); inconclusive = no clear call, values can overlap the other calls; inactive = mostly above about 0.92. This is one part of the list.

Experiment: chemical genetic growth profiling, strain panel (AID 1159580);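 note: tested at 20 µM; growth read once vehicle control cultures reached saturation at 30 °C; 1 = growth at the plate median or of vehicle wells; lower values mean less growth of the strain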
Settings: S. cerevisiae deletion strains, growth OD

Measured: normalized growth

C#C[C@@H]1CC2C3CCC4=C[C@@H](OC(C)=O)CCC4C3CC[C@]2(C)[C@H]1OC(C)=O (stereo not given in full)
inactive: locus YHR030C, strain SLT2, stronger effect = lower value 1 | locus YHR079C, strain IRE1, stronger effect = lower value 0.929 | locus YJL095W, strain BCK1, stronger effect = lower value 0.951 | locus YJR066W, strain TOR1, stronger effect = lower value 0.947 | locus YLR113W, strain HOG1, stronger effect = lower value 0.912 | locus YNL183C, strain NPR1, stronger effect = lower value 0.903 | locus YOR231W, strain MKK1, stronger effect = lower value 0.946 | locus YPL256C, strain CLN2, stronger effect = lower value 0.936

CC(=O)OCC(=O)[C@@]1(O)CC[C@H]2[C@@H]3CCC4=CC(=O)CC[C@]4(C)[C@H]3C(=O)C[C@@]21C
inactive: locus YAL040C, strain CLN3, stronger effect = lower value 0.998 | locus YER002W, strain NOP16, stronger effect = lower value 0.991 | locus YGR078C, strain PAC10, stronger effect = lower value 1 | locus YNL175C, strain NOP13, stronger effect = lower value 0.985 | locus YNL197C, strain WHI3, stronger effect = lower value 0.982 | locus YNL224C, strain SQS1, stronger effect = lower value 1.01 | locus YOR083W, strain WHI5 (second series), stronger effect = lower value 0.976
